Results from the supplement of paper PMC12632987.
Over roughly 4,500 sequences, “median log2 fold change of GCK-ALFA target abundance (FLAG IP / Myc IP barcode read proportion)” has its median near 0.078; the lowest 2% begin near -0.6. This is one part of a sample in which the lowest values are shown more often than they occur.

B1: GBRAP_64_6479 (protein)
chain: NEEIEELLEELLEAARRLLALFERENPELAPEAQEIVDLLEEAKTASLEERLDLVLEVTDRLHALLRDPRVTPEQRDALLEALDLAMALAALLAEEVEKE
B2: GBRAP_80_6848 (protein)
chain: AEERLAAALAALEALLPEVAEEARELVALARELGVPDEEIAAFLEALNELAKLDPELAAELIREALEDMKELKEEGDSENALAVVRGYTGDALMAAEELE
B3: GBRAP_80_6856 (protein)
chain: AAAALAAALAALKALLPEVAEDAKEIVEIARELGVPDADIADLMEALAELAKVDPELAAELIKELLEELKEEKERGDAERALAVVRGYAGEALMLAEELE
B4: GBRAP_80_6846 (protein)
chain: AAARLAAELAALKALLPEVAEDAKEAVALARELGVPDADIADYLAALNELAKLDPELAAALLKELLADLREEKAEGDSENALAVVRGYTGEALMEAEELE
B5: GBRAP_166_4906 (protein)
chain: MKEEKIEELIERAEELIEELKEADEEEALELLIEIGEVLRELKELGASEEEILELVRRTLEAVKERGLSVRVAAGIIAEVADFDEEMREKLDEIAREVEA
B6: GBRAP_78_6635 (protein)
chain: EVEELIDKALEKVSEAAKAALKLPLDLRAEVLDELSDAAVELVEAEEGEDKEEELEEALEELEEALEIVEENDSPLTEEIKKLLEEAIELVKKAIEELKE
B7: GBRAP_52_6046 (protein)
chain: MEEEARKLAKELLELVLEGKEEEARKLAREIAETKNEEEILKIAEELAKLVLEGDKETAEAGIKAAEIMAEELEKAGRDEGLADLILATVYGAAYKRLQK
B8: GBRAP_160_4784 (protein)
chain: MERVEKVAKRFREAAKRALELSKGETAENRANIVDVELGSAILELEEEGLLNDEEEEVAAEVRDELVAEILANPNLTDEELKALLEKAVEELRKRLEELE
B9: GBRAP_160_4344 (protein)
chain: SEEKEKLLKFVDEEFEEAIELIKGESIEQRKVIISGTFGEILMELSESPIISDELEDEVREIEDELLEYLDKNPDLSEEEIKELIKEAREKVKEAIEKHT
B10: GBRAP_35_5577 (protein)
chain: EDEEMLLETVEDLAEATIEAIKEGNLDLAIALLKAFLRTAKIAIEDLKNNKEALEKIAELLEKVIEEIKKYLSDNPEVQELKKELEELLKEAKEKLKKVK
B11: GBRAP_35_5576 (protein)
chain: EDKEMLLETVEDLAEATIEAIKEGDVDLAIALLKAFLRTAKLAVEELENDLEALEKIAELLKKVIEEIKKHLADNPEMQKLLKELEKLLKEVKEKAEKVK
B12: GBRAP_52_5857 (protein)
chain: SSARMRALAEELLALRLAGKEEELEARVKELVATLSEEEILALLEELAALAKEADKEGAEAILDVAELLADEAEEAGFDEDELSYALAEVAAAAYKQLQK
B13: GBRAP_128_3469 (protein)
chain: MTEEAVERTRKILEEMKKASPEEARELFKELFEWLLTLPLEVVEAVVEEIEKHLPELSAEKLEILAEVADEAMPKATPEKAALLADLRSSALLEAEKLEE
B14: GBRAP_35_5506 (protein)
chain: DSMSTIADMLVATIDDTVLAIPDLDVETAVQISRQLIRSAREVAEDLKDDPEGLKRLRDSMERLRDALVKHYGDNPLAQEAIKEIDELIKELEERIKEAE
B15: GBRAP_128_3267 (protein)
chain: MNPEVVAYAEAFVEKLKAAGPEEAKKLADELMEKLKTMSLEEVEQFVEVLEKKLKELSVEKLEILADAARKHRDEFSPEKANLVAGLEVEALNEAVEKEE
B16: GBRAP_160_3969 (protein)
chain: SEEVEKLLKEIDEIFEEAKEMIVGESFENRLTIVRVAVGEVLLLLSENPLVSDEAEDKVDEIGDELIATIEANPDLTEEEIKELIDKAEEEIKKIIKEDA
B17: GBRAP_125_3096 (protein)
chain: HMEEILEALKLLAKALGFSEEEAEELARLAANSSVKQTLYALFAAEGYEELADLVEKLTEEQAKEVLLELAKWLKENPNASKEEVVKKAKELAKKALAKA
B18: GBRAP_160_4666 (protein)
chain: MEELEKLMKELEEIAKEAVEMTKGQSHEERVAIIRVMKGEIILELEESKIATDEVVDYADELGDELIAYVAANPDLTEEELQELLDKMLKEIEEKLKEEL
B19: GBRAP_128_3471 (protein)
chain: AVEEARKRTEEIMEKMKEANDEEFKKLAEELAEWLLTLPVEEVEAAVEVIKEHLPELSAEKLEILADVLDKAMPKATPEKAALFADVRSEALLLAEEKEE
B20: GBRAP_166_4959 (protein)
chain: SLEEVRARLEAALAAFEAEGASLSLEERRDRLVEIAELLGEAARAGLPREELLEAAVRLLLLARAAGLSPAFVEAALVNIAGLPVELVDEALARAEALAA
B21: GBRAP_26_5483 (protein)
chain: REREILDELEAKVKAILADEPAEVRAAVVAEAIDALIEFAEVVEANINDEEKIEKAKKEALEEMRKFLEDLGIPEDKREKVVKALAEALEKVEKAIKEEA
B22: GBRAP_160_4794 (protein)
chain: SERIEKVAEIFREEAERALEMARGETVEERVAIFDVELGSAIMEAIEEGLLNDEEEDIAIEVRDELVEEVRRNPELTEEELRELARRKIEELRERLEELE
B23: GBRAP_9_7151 (protein)
chain: MEELFKKVKEILEDAFEEVKEVVPEEVKPIVDEKREEVLKRLEELAKDPNVTKEELKEEAKELVDEFEEAIKEKVDEETAKMVEAIALTAKLEIEEVAEE
B24: GBRAP_160_4217 (protein)
chain: MELVEKLVEIVREEFEEALELIEGESEEERRVILDVAVGNVILEAMEIPGVTDEMEEVVEEKSRELAEELLEARDKSEEERRKLIEERVEELREELEKLE
B25: GBRAP_160_4215 (protein)
chain: DEIVEKLVEIAREEFEEALELIEGESEEERRVILDVAVGNVILEASEIPGVTDEMEETVDRMSEELARELLEAAGESEEERRALIEERTEELRKELKKLA
B26: GBRAP_160_4218 (protein)
chain: MELVKKLVEIVREEFEEALELIEGESPEERRVILDVAVGNVILESMEIEGVTDEMEETVEEMSEELAEELLEAADESPEERRELIEERVEELEKELKKLE
B27: GBRAP_160_4516 (protein)
chain: SPKLERIEKLVEEARERIIEVIDEGDVEAAITVAAVEFGEVIMEIAEDESMSDEAEDAAAEIRDKLVEELKKAKDASKEEKKKIVEEKSKELIEKLKKLS

Each binder was assayed against GABARAP, O95166 (assay: median log2 fold change of GCK-ALFA target abundance (FLAG IP / Myc IP barcode read proportion) (log2 ratio); each designed protein is fused to an ALFA-tag nanobody in HEK293 cells to bring the named protein to FLAG-tagged glucokinase (GCK); Myc marks an untargeted standard; higher = target protein stabilised (more abundant)). Conditions: target protein: 3xFLAG-MCP-GCK-ALFA reporter; HEK293 landing pad (RPLP).
GABARAP, O95166, sequence (O95166 whole entry, the tested form may be a part): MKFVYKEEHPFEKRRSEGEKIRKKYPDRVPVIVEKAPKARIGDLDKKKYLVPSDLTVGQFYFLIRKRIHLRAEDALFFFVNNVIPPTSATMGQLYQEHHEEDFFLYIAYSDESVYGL
How it was run: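 Sequencing of reverse-transcribed, amplified circular RNA barcodes from anti-FLAG and anti-Myc immunoprecipitates provided the readout for an ALFA-nanobody-fused binder library recombined into HEK293 landing-pad cells. Those cells were induced with 2 μg mL^−1 doxycycline, transfected with a plasmid expressing a FLAG-tagged target and a Myc-tagged standard, and lysed after 48 h. Target abundance is the per-binder median log2 ratio of FLAG to Myc barcode read proportions. Only barcodes at a proportion of ≥10^−7 in both replicates and binders with ≥3 barcodes per replicate were kept, with a 10^−6 pseudocount added before the two replicates were pooled.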

Point of comparison: B18, “median log2 fold change” value -1.11. Against it:
- B1 — higher, -0.254
- B2 — higher, -0.203
- B3 — higher, -0.242
- B4 — higher, -0.698
- B5 — higher, -0.128
- B6 — within 0.2 log units, -1.21
- B7 — higher, -0.00871
- B8 — higher, 0.242
- B9 — higher, -0.232
- B10 — higher, 0.248
- B11 — within 0.2 log units, -1.27
- B12 — higher, -0.305
- B13 — higher, 0.314
- B14 — higher, -0.631
- B15 — higher, 0.119
- B16 — higher, -0.61
- B17 — higher, 0.229
- B19 — higher, 0.298
- B20 — higher, 0.117
- B21 — higher, 0.341
- B22 — higher, 0.169
- B23 — higher, 0.225
- B24 — higher, -0.6
- B25 — higher, -0.331
- B26 — higher, -0.299
- B27 — higher, 0.404
